Records with an inconclusive call do not appear. Activity calls are given as the source filed them. Unless noted, the call rests on the fitted dose curve; in most records, active means well fitted curve in the direction sought with a large enough effect; inconclusive means small, poorly fitted or top-dose-only effect, or another doubt; inactive means no such curve, though single readings can be large; an effect the other way counts as inactive or inconclusive.
Tests used:
[1] = Cell Viability - BJ (AID 421; calls by dose curve;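 further: potency means the concentration at half of the fitted maximal effect; cells exposed to compound for 40 hours at 37 °C before readout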); details: BJ fibroblast viability, qHTS
Summary of the method: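 Luminescent ATP signal (CellTiter-Glo, 20 min at room temperature) served as the read-out of viable BJ cells after 40 hours of compound treatment. Responses were scaled between DMSO and 100 uM tamoxifen, and AC50 values were obtained by Hill modeling.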

[2] = Cell Viability - Jurkat (AID 426;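 active means dose-dependent loss of cell ATP signal giving a full or clear fitted curve, ranked by lower potency value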;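 further: potency means the concentration at half of the fitted maximal effect; cells exposed to compound for 40 hours at 37 °C before ATP read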); details: qHTS
Summary of the method: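 Cytotoxicity taken as drop in cellular ATP (CellTiter-Glo luminescence, 20 min room temperature) after 40 hr, 37C treatment of 5000 Jurkat Clone E6-1 cells per well; concentration-response fitted with Hill equation for AC50.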

[3] = Cell Viability - HepG2 (AID 433; calls by dose curve;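 further: potency means the concentration at half of the fitted maximal effect; potency for ATP loss meaning cytotoxicity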); details: qHTS
Summary of the method: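 Read-out is luciferase-based quantitation of cellular ATP as a measure of viable HepG2 cells after 40 h treatment at 37 °C. Signal decrease is scaled between DMSO-only and 100 uM tamoxifen controls, with AC50 fitted by the Hill equation.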

[4] = Cell Viability - MRC5 (AID 434; calls by dose curve;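 further: potency means the concentration at half of the fitted maximal effect; cells exposed to compound for 40 hours at 37 °C; potency reflects cytotoxicity seen as loss of intracellular ATP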); details: MRC5 lung fibroblast viability, qHTS
Summary of the method: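 ATP luminescence read-out (CellTiter-Glo, 20 min RT) after 40 hr, 37 °C compound exposure of 1500 MRC5 cells/well. Data normalized to DMSO (basal) and 100 uM tamoxifen (100% inhibition); AC50 from standard Hill equation.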

[5] = Cell Viability - SK-N-SH (AID 435; calls by dose curve; further: potency means the concentration at half of the fitted maximal effect); details: SK-N-SH neuroblastoma cell viability qHTS
Summary of the method: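 Luminescent ATP signal served as the viability read-out after 40 hours of compound treatment of human neuroblastoma SK-N-SH cells. Concentration-response data, scaled between DMSO and 100 uM tamoxifen, gave AC50 values by standard Hill modeling.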

[6] = molecular target: Mitogen-activated protein kinase 10 (Mus musculus) (UniProt Q61831); experiment: JNK3 AlphaScreen Assay (AID 530; active means well fitted curve in either direction with a large enough effect, not every such curve was filed as active;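 further: kinase came from lysate of stimulated human HepG2 cells; signal reports phosphorylation of biotinylated GST-cJun 1-79 at Ser73 with 10 µM ATP; on the % scale 0 is the no-effect control and ±100 the full control effect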); details: JNK3 lysate, c-Jun phosphorylation; series mostly up to 57.1 µM
Summary of the method: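 Activity was read by AlphaScreen after JNK3-containing HepG2 lysate (cytokine pre-activated) phosphorylated biotinylated GST-cJun with 10 uM ATP at room temperature. Phospho-Ser73 cJun antibody with Protein-A acceptor beads provided detection.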

[7] = Cell Viability - N2a (AID 540); details: N2a mouse neuroblastoma cell viability; activity change, negative = cytotoxicity: at 92.2 µM (top of the series);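 further: plate controls were DMSO alone for no effect and tamoxifen control for full effect; nearly all actives have a fitted effect of over 45% in size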
Summary of the method: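 CellTiter-Glo ATP luminescence, read 20 min after reagent at room temperature, reported viability following 40 h compound treatment at 37 °C. N2a mouse neuroblastoma cells seeded 1500/well; Hill equation gave AC50.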

[8] = Cell Viability - NIH 3T3 (AID 541); details: NIH 3T3 cell viability, qHTS; activity change, negative = cytotoxicity: at 92.2 µM (top of the series); further: nearly all actives have a fitted effect of over 25% in size; further: potency means the concentration at half of the fitted maximal effect;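 on activity change, negative = cytotoxicity: plate controls were DMSO alone for no effect and tamoxifen positive control for full effect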
Summary of the method: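 Intracellular ATP (CellTiter-Glo luminescence, 20 min at room temperature) measured after 40 hr compound exposure at 37 °C of 1000 NIH 3T3 mouse fibroblasts/well in complete medium; AC50 derived by Hill-equation modelling of qHTS concentration-response curves.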

[9] = Cell Viability - HUV-EC-C (AID 542); details: HUV-EC-C endothelial cell viability, qHTS; series mostly up to 92.2 µM; further: on the % scale 0 is the no-effect control and ±100 the full control effect; nearly all actives have a fitted effect of over 35% in size
Summary of the method: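 CellTiter-Glo luminescence measured ATP loss in HUV-EC-C cells (1000/well) after 40 hr compound exposure at 37 °C, in complete culture medium. Concentration-response data were Hill-fitted to give AC50.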

[10] = Cell Viability - H-4-II-E (AID 543); details: H-4-II-E rat hepatoma viability; series mostly up to 92.2 µM; further: on the % scale 0 is the no-effect control and ±100 the full control effect; nearly all actives have a fitted effect of over 35% in size
Summary of the method: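 CellTiter-Glo luminescence (intracellular ATP) measured after 40 h compound exposure at 37 °C in H-4-II-E rat hepatoma cells seeded at 1500/well. Values are AC50s fitted with the standard Hill equation.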

[11] = Cell Viability - SH-SY5Y (AID 544); details: SH-SY5Y neuroblastoma cell viability; viability change, negative = cytotoxic: at 92.2 µM (top of the series); further: nearly all actives have a fitted effect of over 55% in size
Summary of the method: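 Cytotoxicity measured via ATP-dependent luciferase luminescence (CellTiter-Glo) following 40 h, 37 °C exposure of 1500 SH-SY5Y cells per well. Concentration-response data were fitted with the standard Hill equation to give AC50.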

[12] = Cell Viability - Renal Proximal Tubule (AID 545); details: renal proximal tubule cells viability, primary cells of rat origin; series mostly up to 91.7 µM; further: nearly all actives have a fitted effect of over 40% in size
Summary of the method: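 Luminescent ATP signal (CellTiter-Glo) served as the viability read-out after 40 hr compound exposure of freshly isolated rat proximal tubule cells at 37 °C. Concentration-dependent ATP loss was fitted with the Hill equation to give AC50.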

[13] = Cell Viability - Mesenchymal (AID 546); details: mesenchymal cells viability, qHTS; series mostly up to 91.7 µM;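 further: cells exposed to compound for 40 hours before reading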
Summary of the method: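 Human renal mesenchymal cells (glomerulus-derived), 1000 cells/well, 5 hr 37 °C pre-incubation; compound 40 hr, 37 °C; CellTiter-Glo, 20 min RT; luminescence; AC50 via Hill equation.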

[14] = Cellular Toxicity (caspase-3) HepG2 (AID 654); details: HepG2 caspase-3 activation, luminescence; series mostly up to 92.2 µM;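 further: cells exposed to compound for 16 hours before reading; 0% = DMSO alone and 100% = caspase signal from 100 µM tamoxifen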
Summary of the method: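 Caspase 3/7 activation is measured as a luminescence increase (aminoluciferin substrate) after 16 h compound exposure of human hepatocarcinoma HepG2 cells. AC50 values are Hill fits, scaled between DMSO baseline and 100 uM tamoxifen stimulation.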

[15] = Cellular Toxicity (caspase-3) Jurkat (AID 655); details: Jurkat caspase-3 activation, luminescence; caspase-3 activation: at 92.2 µM (top of the series), DMSO = 0%, tamoxifen = 100%;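 further: cells exposed to compound for 16 h at 37 °C before reading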
Summary of the method: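 5000 Jurkat cells/well; compound 16 hr, 37 °C; Caspase-Glo 3/7 added, 20 min RT; luminescence read. Norm: DMSO = 0%, tamoxifen 100 uM = 100%. AC50, Hill model.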

[16] = Cellular Toxicity (caspase-3) HUV-EC-C (AID 656); details: HUV-EC-C cells, caspase-3 activation (apoptosis), vehicle = 0, 100 µM tamoxifen = 100%; series mostly up to 92.2 µM
Summary of the method: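 qHTS; HUV-EC-C, 1000 cells/well; 5 hr settle, 16 hr cmpd, 37°C; Caspase-Glo 3/7, 20 min RT; luminescence. Norm: DMSO = 0%, tamoxifen 100 uM = 100%. Hill-fit AC50.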

[17] = Cellular Toxicity (caspase-3) SHSY5Y (AID 657); details: SH-SY5Y caspase-3 activation, DMSO zero, 10 µM staurosporine = 100%; series mostly up to 91.7 µM;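 further: cells exposed to compound for 16 hours at 37 °C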
Summary of the method: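 qHTS, SH-SY5Y, 1500 cells/well, 5 h pre-incubation 37 °C; compound 16 h 37 °C; Caspase-Glo 3/7 1 h RT; luminescence. Norm.: DMSO = 0, 10 uM staurosporine = 100%. Hill fit → AC50.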

[18] = Cellular Toxicity (caspase-3) MRC-5 (AID 659); details: MRC-5 cells, luminescence, normalized: DMSO 0%, 10 µM staurosporine 100%; series mostly up to 91.7 µM
Summary of the method: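 MRC-5 fibroblasts, 1500/well; 16 h cpd, 37 °C; Caspase-Glo 3/7, 1 h RT; lumi read. Norm: DMSO = 0%, 10 uM staurosporine = 100%. Hill-fit AC50 from qHTS conc-response.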

[19] = Cellular Toxicity (caspase-3) BJ (AID 658); details: BJ fibroblasts, luminescence, normalized: DMSO 0%, staurosporine 100%; series mostly up to 91.7 µM;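 further: cells exposed to compound for 16 hours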
Summary of the method: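 qHTS, BJ fibroblasts, 1000 cells/well; 5 hr preincubation, 16 hr compound, 37 °C; Caspase-Glo 3/7 reagent, 1 hr RT; luminescence. DMSO = 0%, 10 uM staurosporine = 100%. Hill-equation AC50.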

CC(C)(C)OC=O
inactive: Potency [1] > 92 µM | Potency [2] > 92 µM | Potency [3] > 92 µM | Potency [4] > 92 µM | Potency [5] > 92 µM | outcome [6] | activity change, negative = cytotoxicity [7] -8.52% | Potency [8] | Potency [9] | Potency [10] | Potency [11] | Potency [12] | Potency [13] | Potency [14] | caspase-3 activation [15] -1.27% | outcome [16] | outcome [17] | outcome [18]

CC/C=C/C#N
inactive: Potency [1] > 92 µM | Potency [2] > 92 µM | Potency [3] > 92 µM | Potency [4] > 92 µM | Potency [5] > 92 µM | outcome [6] | activity change, negative = cytotoxicity [7] -7.86% | Potency [8] | Potency [9] | Potency [10] | Potency [11] | Potency [12] | Potency [13] | Potency [14] | outcome [16] | outcome [17] | outcome [19]

Cc1cccc(C(=O)O)c1[N+](=O)[O-]
inactive: Potency [1] > 92 µM | Potency [2] > 92 µM | Potency [3] > 92 µM | outcome [6] | activity change, negative = cytotoxicity [7] 8.99% | Potency [8] | Potency [9] | Potency [10] | Potency [11] | Potency [12] | Potency [13] | Potency [14] | caspase-3 activation [15] 0.0965% | outcome [16] | outcome [17] | outcome [19] | outcome [18]

FB(F)F
inactive: Potency [1] > 92 µM | Potency [2] > 92 µM | Potency [3] > 92 µM | Potency [4] > 92 µM | Potency [5] > 92 µM | outcome [6] | activity change, negative = cytotoxicity [7] 5.96% | Potency [8] | Potency [9] | Potency [10] | Potency [11] | Potency [12] | Potency [13] | Potency [14] | caspase-3 activation [15] 1.14% | outcome [16] | outcome [17] | outcome [19] | outcome [18]

CCCCCCO
inactive: Potency [1] > 92 µM | Potency [2] > 92 µM | Potency [3] > 92 µM | Potency [4] > 92 µM | Potency [5] > 92 µM | outcome [6] | activity change, negative = cytotoxicity [7] 4.85% | Potency [8] | Potency [9] | Potency [10] | Potency [11] | Potency [12] | Potency [13] | Potency [14] | caspase-3 activation [15] -0.00564% | outcome [16] | outcome [17] | outcome [18]

CCOCCO
inactive: Potency [1] > 92 µM | Potency [2] > 92 µM | Potency [3] > 92 µM | Potency [4] > 92 µM | Potency [5] > 92 µM | outcome [6] | activity change, negative = cytotoxicity [7] -17.9% | Potency [8] | Potency [9] | Potency [10] | Potency [11] | Potency [12] | Potency [13] | Potency [14] | caspase-3 activation [15] 0.459% | outcome [17] | outcome [19] | outcome [18]

CCN(C(=O)N(CC)c1ccccc1)c1ccccc1
inactive: Potency [1] > 92 µM | Potency [2] > 92 µM | Potency [3] > 92 µM | Potency [5] > 92 µM | outcome [6] | activity change, negative = cytotoxicity [7] -13.7% | Potency [9] | Potency [10] | Potency [11] | Potency [12] | Potency [13] | Potency [14] | outcome [16] | outcome [17] | outcome [19] | outcome [18]
active: Potency [8] 7.94 µM

C=CCCCCCC
inactive: Potency [1] > 92 µM | Potency [2] > 92 µM | Potency [3] > 92 µM | Potency [4] > 92 µM | Potency [5] > 92 µM | outcome [6] | activity change, negative = cytotoxicity [7] 6.33% | Potency [8] | Potency [9] | Potency [10] | Potency [11] | Potency [14] | caspase-3 activation [15] -1.08% | outcome [16] | outcome [17] | outcome [19]

FC(F)(F)c1ccccc1Cl
inactive: Potency [1] > 92 µM | Potency [2] > 92 µM | Potency [3] > 92 µM | Potency [4] > 92 µM | Potency [5] > 92 µM | outcome [6] | activity change, negative = cytotoxicity [7] -3.42% | Potency [8] | Potency [9] | Potency [10] | Potency [11] | Potency [12] | Potency [13] | Potency [14] | caspase-3 activation [15] 2.68% | outcome [16] | outcome [17] | outcome [18]
